Results reported in PubChem BioAssay (EPA / NIEHS).
Inconclusive results are not listed. Calls of active or inactive are those of the source. Rule for the calls, unless noted: active = hit-call score of the fitted dose curve at least 0.9, where 1 is the maximum; inactive = score below 0.9.

Legend:
[1] = read-out: Monokine induced gamma interferon (MIG), CXCL9 (gene 4283); assay: BSK_3C_MIG: BioMAP Diversity Plus: 3C Assay for Monokine induced gamma interferon (MIG) Biomarker Activity (AID 2283021); details: primary human endothelial cells (HUVEC); actives raise or lower the signal;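 for AC50: MIG protein level measured by immunoassay in the treated endothelial cultures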
Procedure, shortened: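 ELISA measurement of MIG in human umbilical vein endothelial cells 24 h after treatment. Cytotoxicity tracked by SRB staining in parallel cultures; gain or loss of signal fitted relative to DMSO.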

[2] = BSK_3C_SRB: Viability Assessment in the BioMAP Diversity Plus: 3C Assay (AID 2283023); details: primary human endothelial cells (HUVEC);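 note: fitted both ways against DMSO so a hit may be signal rise or drop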
Procedure, shortened: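 Cells were dosed with chemical, cultured 24 h, fixed with 10% TCA, stained with 0.1% SRB and read at 560 nm. Human umbilical vein endothelium was used; DMSO served as negative control and baseline.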

[3] = read-out: Matrix Metallopeptidase 1 (MMP1), MMP1 (gene 4312); assay: BSK_BE3C_MMP1: BioMAP Diversity Plus: BE3C Assay for Matrix Metallopeptidase 1 (MMP1) Biomarker Activity (AID 2283024); details: primary human bronchial epithelial cells; actives raise or lower the signal
Procedure, shortened: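 ELISA measurement of MMP-1 after 24 h compound exposure of primary human bronchial epithelial cells. Changes in either direction fitted relative to DMSO; parallel SRB staining checked overt cytotoxicity.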

[4] = BSK_3C_Vis: BioMAP Diversity Plus: 3C Assay for Morphology Visualization (AID 2283025); details: primary human endothelial cells (HUVEC);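 note: fitted both ways so gain or loss versus DMSO counts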;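 for AC50: light microscopy image of cell morphology used as background control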
Procedure, shortened: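 Light-microscopy visualization of HUVEC cultures at 24 h post-treatment, with DMSO as baseline for bidirectional fitting.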

[5] = read-out: Pselectin, SELP (gene 6403); assay: BSK_4H_Pselectin: BioMAP Diversity Plus: 4H Assay for Pselectin Biomarker Activity (AID 2283026); details: primary human endothelial cells (HUVEC); actives raise or lower the signal
Procedure, shortened: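 ELISA of surface P-selectin on HUVEC, 24 h after dosing, with parallel SRB staining (0.1% after 10% TCA fixation, 560 nm) for overt cytotoxicity. Activity fitted in both directions relative to DMSO.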

[6] = BSK_4H_SRB: Viability Assessment in the BioMAP Diversity Plus: 4H Assay (AID 2283027); details: primary human endothelial cells (HUVEC);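 note: cells exposed to compound for 24 h before staining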;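 for AC50: curves fitted both ways versus DMSO so AC50 may be loss or gain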
Procedure, shortened: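 HUVEC, 24 h post-dose; 10% TCA fix, 0.1% SRB stain, A560 nm. Total protein = overt cytotoxicity, parallel to biomarker read. Bidirectional fit vs DMSO baseline.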

[7] = read-out: Thrombomodulin, THBD (gene 7056); assay: BSK_3C_Thrombomodulin: BioMAP Diversity Plus: 3C Assay for Thrombomodulin Biomarker Activity (AID 2283029); details: primary human endothelial cells (HUVEC); actives raise or lower the signal
Procedure, shortened: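 ELISA measurement of thrombomodulin on HUVEC surface 24 h after chemical dosing; activity fitted in both directions relative to DMSO vehicle.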

[8] = read-out: Urokinase-type plasminogen activator receptor (uPAR), PLAUR (gene 5329); assay: BSK_4H_uPAR: BioMAP Diversity Plus: 4H Assay for Urokinase-type plasminogen activator receptor (uPAR) Biomarker Activity (AID 2283030); details: primary human endothelial cells (HUVEC); actives raise or lower the signal
Procedure, shortened: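 Chemicals are dosed onto human vascular endothelial primary cells (umbilical vein). After 24 h, uPAR is read by ELISA. Gain or loss of signal is fitted relative to DMSO.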

[9] = read-out: Vascular endothelial growth factor receptor 2 (Homo sapiens) (UniProt P35968); assay: BSK_4H_VEGFRII: BioMAP Diversity Plus: 4H Assay for Vascular endothelial growth factor receptor 2 (VEGFR2) Biomarker Activity (AID 2283031); details: primary human endothelial cells (HUVEC); actives raise or lower the signal;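 for AC50: cell-surface VEGFR2 protein level quantified by ELISA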
Procedure, shortened: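 VEGFRII levels on human vascular endothelial primary cells were determined by ELISA at 24 hours post-dosing, with gain- or loss-of-signal fitted against DMSO controls.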

[10] = read-out: Human Leukocyte Antigen - DR isotype (HLADR), HLA-DRA (gene 3122); assay: BSK_BE3C_HLADR: BioMAP Diversity Plus: BE3C Assay for Human Leukocyte Antigen - DR isotype (HLADR) Biomarker Activity (AID 2283032); details: primary human bronchial epithelial cells; actives raise or lower the signal
Procedure, shortened: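 Cell-surface HLA-DR ELISA readout at 24 h after dosing in the BE3C primary human lung bronchial epithelial system; gain or loss of signal against DMSO, with parallel sulforhodamine B staining of total protein for overt cytotoxicity.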

[11] = read-out: Vascular cell adhesion molecule 1 (VCAM1), VCAM1 (gene 7412); assay: BSK_4H_VCAM1: BioMAP Diversity Plus: 4H Assay for Vascular cell adhesion molecule 1 (VCAM1) Biomarker Activity (AID 2283033); details: primary human endothelial cells (HUVEC); actives raise or lower the signal
Procedure, shortened: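 VCAM-1 ELISA read 24 h after chemical dosing of HUVEC in the BioMAP 4H system, with gain or loss of signal fitted relative to DMSO. Parallel SRB staining (560 nm) checked overt cytotoxicity.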

[12] = read-out: Interferon-gamma inducible Protein 10 (IP10), CXCL10 (gene 3627); assay: BSK_BE3C_IP10: BioMAP Diversity Plus: BE3C Assay for Interferon-gamma inducible Protein 10 (IP10) Biomarker Activity (AID 2283034); details: primary human bronchial epithelial cells; actives raise or lower the signal
Procedure, shortened: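 IP-10 quantified by ELISA in human primary bronchial epithelial cell cultures at 24 hours post-dosing. Gain or loss of signal fitted relative to DMSO; parallel SRB staining assessed overt cytotoxicity.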

[13] = read-out: Monokine induced gamma interferon (MIG), CXCL9 (gene 4283); assay: BSK_BE3C_MIG: BioMAP Diversity Plus: BE3C Assay for Monokine induced gamma interferon (MIG) Biomarker Activity (AID 2283035); details: primary human bronchial epithelial cells; actives raise or lower the signal
Procedure, shortened: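 Dose cells (human primary bronchial epithelial), incubate 24 h, quantify MIG by ELISA, then fit concentration–response in both directions relative to DMSO control.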

[14] = read-out: Transforming growth factor beta 1 (TGFb1), TGFB1 (gene 7040); assay: BSK_BE3C_TGFb1: BioMAP Diversity Plus: BE3C Assay for Transforming growth factor beta 1 (TGFb1) Biomarker Activity (AID 2283036); details: primary human bronchial epithelial cells; actives raise or lower the signal
Procedure, shortened: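 ELISA readout of TGF-b1 from human lung bronchial epithelial primary cells, taken 24 h post-treatment. Gain or loss of signal fitted relative to DMSO baseline, with parallel SRB staining for overt cytotoxicity.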

[15] = read-out: Plasminogen activator inhibitor-1 (PAI1), SERPINE1 (gene 5054); assay: BSK_BE3C_PAI1: BioMAP Diversity Plus: BE3C Assay for Plasminogen activator inhibitor-1 (PAI1) Biomarker Activity (AID 2283037); details: primary human bronchial epithelial cells; actives raise or lower the signal
Procedure, shortened: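 PAI-1 was measured by ELISA in human primary bronchial epithelial cultures 24 h after chemical dosing, with cytotoxicity checked by SRB total-protein staining in parallel cultures. Activity was fitted in both directions relative to DMSO.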

[16] = read-out: urokinase plasminogen activator (uPA), PLAU (gene 5328); assay: BSK_BE3C_uPA: BioMAP Diversity Plus: BE3C Assay for urokinase plasminogen activator (uPA) Biomarker Activity (AID 2283038); details: primary human bronchial epithelial cells; actives raise or lower the signal
Procedure, shortened: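 Measured by ELISA: uPA from human primary bronchial epithelial cells 24 h after chemical treatment. Values derive from bidirectional curve fitting with DMSO serving as negative control. Total protein by SRB staining in parallel wells flagged overt cytotoxicity.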

[17] = read-out: Urokinase-type plasminogen activator receptor (uPAR), PLAUR (gene 5329); assay: BSK_BE3C_uPAR: BioMAP Diversity Plus: BE3C Assay for Urokinase-type plasminogen activator receptor (uPAR) Biomarker Activity (AID 2283039); details: primary human bronchial epithelial cells; actives raise or lower the signal
Procedure, shortened: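 uPAR levels were measured by ELISA after 24 h compound treatment of primary human bronchial epithelial cells, fitted in both directions relative to DMSO. Parallel SRB staining served as the cytotoxicity read-out.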

[18] = read-out: Interleukin-6 (IL6), IL6 (gene 3569); assay: BSK_CASM3C_IL6: BioMAP Diversity Plus: CASM3C Assay for Interleukin-6 (IL6) Biomarker Activity for (AID 2283040); details: primary human coronary artery smooth muscle cells; actives raise or lower the signal
[19] = target: human Vitamin D Receptor (VDR), VDR (gene 7421) (UniProt P11473); assay: ATG_VDR_TRANS: Attagene TRANS-FACTORIAL HepG2 Assay for human Vitamin D Receptor (VDR) (AID 2283022; active = hit-call score of the fitted dose curve at least 0.9, where 1 is the maximum)
Procedure, shortened: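 Fluorescence of labelled reporter cDNA fragments, resolved by capillary electrophoresis, gives mRNA induction after 24 h treatment of HepG2 cells carrying transfected Gal4-fusion reporter units. Activity is fitted in the positive direction with DMSO as baseline.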

[20] = BSK_BE3C_SRB: Viability Assessment in the BioMAP Diversity Plus: BE3C Assay (AID 2283028); details: primary human bronchial epithelial cells
Procedure, shortened: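 Overt cytotoxicity was assessed as total protein in confluent human primary bronchial epithelial cultures 24 h after chemical addition, using 0.1% sulforhodamine B staining read at 560 nm.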

Measured: AC50

Sequence of human Vitamin D Receptor (VDR), VDR (gene 7421) (P11473 whole entry, looked up, the tested form may be a part): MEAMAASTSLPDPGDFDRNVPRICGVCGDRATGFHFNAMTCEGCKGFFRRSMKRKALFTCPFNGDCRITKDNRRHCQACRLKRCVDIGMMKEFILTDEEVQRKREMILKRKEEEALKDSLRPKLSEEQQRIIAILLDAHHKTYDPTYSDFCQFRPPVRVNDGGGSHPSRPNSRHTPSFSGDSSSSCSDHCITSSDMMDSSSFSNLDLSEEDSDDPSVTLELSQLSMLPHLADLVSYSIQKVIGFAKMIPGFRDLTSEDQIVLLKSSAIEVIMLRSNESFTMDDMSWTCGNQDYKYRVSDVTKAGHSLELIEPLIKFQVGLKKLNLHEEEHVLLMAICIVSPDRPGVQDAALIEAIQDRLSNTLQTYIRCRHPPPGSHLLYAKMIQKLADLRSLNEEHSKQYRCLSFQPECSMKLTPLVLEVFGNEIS

CC1(C)Cc2cccc(O)c2O1
not listed: [19] | [20]
inactive: all other assays above

CCSC(C)CC1CC(=O)C(C(CC)=NOC/C=C/Cl)=C(O)C1 (centres undefined)
not listed: [19] | [20]
inactive: all other assays above

CCCCP(CCCC)CCCC
inactive: [19]

CCOP(=O)(CN(CCO)CCO)OCC
inactive: [19]

COC(=O)c1sccc1S(=O)(=O)NC(=O)Nc1nc(C)nc(OC)n1
not listed: [19] | [20]
inactive: all other assays above

COc1cc(OC)nc(NC(=O)NS(=O)(=O)c2ncccc2C(=O)N(C)C)n1
not listed: [19]
inactive: all other assays above

COC(=O)Cc1ccccc1
not listed: [4] | [14] | [20]
inactive: all other assays above

C=C(C)C(=O)[O][Sn]([CH2]CCC)([CH2]CCC)[CH2]CCC
inactive: [19]
active: [1] 0.148 µM | [2] 0.148 µM | [3] 0.148 µM | [4] 0.468 µM | [5] 0.148 µM | [6] 0.148 µM | [7] 1.16 µM | [8] 0.148 µM | [10] 0.148 µM | [11] 0.148 µM | [12] 0.336 µM | [13] 0.147 µM | [14] 0.146 µM | [15] 0.146 µM | [16] 0.215 µM | [17] 0.146 µM | [18] 0.148 µM

COC[C@H](C)N(C(=O)CCl)c1c(C)csc1C
not listed: [19] | [20]
inactive: all other assays above

Cn1sc(Cl)cc1=O
active: [5] 9.68 µM | [11] 20 µM | [18] 20 µM
not listed: [19] | [20]
inactive: all other assays above

C[C@@H]1C[C@@H]([C@H](O)CC2CC(=O)NC(=O)C2)C(=O)[C@@H](C)C1
inactive: [20] | [7]
active: [1] 20.1 µM | [2] 4.82 µM | [3] 2.51 µM | [4] 9.24 µM | [5] 3.9 µM | [6] 7.08 µM | [8] 4.3 µM | [9] 8.73 µM | [10] 4.95 µM | [11] 17.7 µM | [12] 8.61 µM | [13] 14.4 µM | [14] 2.83 µM | [15] 1.63 µM | [16] 6.45 µM | [17] 4.03 µM | [18] 1.27 µM

COP(=S)(OC)Oc1cc(Cl)c(Cl)cc1Cl
active: [3] 20 µM | [5] 20 µM | [6] 20 µM | [11] 24.9 µM | [12] 19.1 µM | [15] 8.51 µM
not listed: [19] | [20]
inactive: all other assays above

COc1ccc(OC)c(C=O)c1
inactive: [19]
